PubChem BioAssay (NCI)
About 83,000 compounds went through this panel and 20% of them were active in at least one assay; those are over-represented in the sample as a whole.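 The endpoint reported here, percent growth, reads 100 for growth as untreated, 0 for no net growth and -100 for all cells dead.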 Values without a mark were called inactive. Calls of active or inactive are those of the source. The calls were made as follows: active = growth percent below 10; inactive = the rest.

Test system: OVCAR-4 ovarian
Assay: NCI-60 one-dose screen, 48 h (100 = growth as untreated, 0 = no growth, -100 = all killed)
Settings: 10 µM

SMILES | growth
CC1=C(CCC=O)C2=C(C)C3(CC3)[C@@](C)(O)C(=O)C2=C1 | -97.4% (active)
CC[C@]12C=CCN3CC[C@@]4(c5ccc(OC)cc5N(C)[C@H]4[C@@](O)(C(=O)OC)[C@@H]1OC(=O)CCC[P+](C1CCCCC1)(C1CCCCC1)C1CCCCC1)[C@@H]32 | 17.7%
CC(=O)Oc1ccccc1C(=O)NC([Se])=NC1CCCCC1 | -13.3% (active)
C[C@H]1[C@@H](Oc2ccc(-c3cn(-c4ccnc5cc(Cl)ccc45)nn3)cc2)O[C@@H]2OC3(C)CC[C@H]4[C@H](C)CC[C@@H]1[C@@]24OO3 | 40.9%
COc1cc2cc(C(=O)N3C[C@@H](CCl)c4c3cc(OC(=O)N3CCN(C(=O)CCC(=O)N5CCN(C)CC5)[C@@H]5CSSC[C@@H]53)c3ccccc43)[nH]c2c(OC)c1OC | -6.42% (active)
O=C(/C=C/c1cccc(Br)c1)c1nc2ccccc2n1Cc1ccc(F)cc1 | 54.8%
CC[C@]12C=CCN3CC[C@@]4(c5ccc(OC)cc5N(C)[C@H]4[C@@](O)(C(=O)OC)[C@@H]1OC(=O)CCC[P+](c1ccc(C)cc1)(c1ccc(C)cc1)c1ccc(C)cc1)[C@@H]32 | -73.5% (active)
O=C(/C=C/c1ccc(F)cc1)c1nc2ccccc2n1Cc1ccc(F)cc1 | 56.8%
COc1ccc(OC)c(/C=C/C(=O)c2nc3ccccc3n2Cc2ccc(F)cc2)c1 | 37.9%
CC1=C(CCC=NNC(N)=O)C2=C(C)C3(CC3)[C@@](C)(O)C(=O)C2=C1 | -38.1% (active)
Cc1ccc2[nH]c(=S)n(-c3ccc(F)cc3)c(=O)c2c1 | 104%
CC1=C(COCCOC(=O)c2ccc(S(=O)(=O)F)cc2)C2=C(C)C3(CC3)[C@@](C)(O)C(=O)C2=C1 | -23% (active)
O=C(/C=C/c1ccc(Br)cc1)c1nc2ccccc2n1Cc1ccc(Br)cc1 | 35.5%
COC(=O)CCn1c(-c2ccc(-n3cc(-c4ccc(O[C@H]5O[C@@H]6OC7(C)CC[C@H]8[C@H](C)CC[C@@H]([C@H]5C)[C@@]68OO7)cc4)nn3)cc2)nc2ccccc21 | 34.2%
CC1=C(C=O)C2=C(C)C3(CC3)[C@@](C)(O)C(=O)C2=C1 | 44.5%
C[C@H]1[C@@H](CC(=O)N[C@@H](Cc2coc3ccccc23)B(O)O)O[C@@H]2OC3(C)CC[C@H]4[C@H](C)CC[C@@H]1[C@@]24OO3 | 18.3%
C[C@H]1[C@H](OC(=O)CCC(=O)N(CCCc2cn(-c3ccc(C#N)cc3)nn2)CCNc2ccnc3cc(Cl)ccc23)O[C@@H]2OC3(C)CC[C@H]4[C@H](C)CC[C@@H]1[C@@]24OO3 | 41.9%
